# Laboratory results published in PubChem BioAssay (NCI).
# The panel holds about 83,000 compounds, 20% with a hit somewhere; the sample as a whole holds those more often.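 Treatment: one concentration, 48 hours, 96-well format. Scoring: percent growth, with anything below 10 considered active.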 Activity calls are given as the source filed them.
# Test system: UACC-257 melanoma
# Test: NCI-60 one-dose screen, 48 h (100 = growth as untreated, 0 = no growth, -100 = all killed)
# Conditions: 10 µM unless noted
row,Structure (SMILES),growth
1,Nc1ccc(CCCCc2ccccc2)c(Cl)c1,89% (inactive)
2,Nc1ccc(S(=O)(=O)Nc2ccsc2-c2nc(-c3ccccc3)no2)cc1,67.2% (inactive)
3,C=C(CNCCc1ccc(O)cc1)[C@@H]1CC[C@]2(COC3CCCCO3)CC[C@]3(C)[C@H](CC[C@@H]4[C@@]5(C)CCC(NCCO)C(C)(C)[C@@H]5CC[C@]43C)[C@@H]12 (some centres not stated),-85.6% (active)
4,OC(COc1cccc2ccccc12)CN1CCN(c2ccccc2)CC1 (configuration not stated),63.3% (inactive)
5,Cc1[nH]c(-c2nc3ccccc3[nH]2)c(C)c1C(=O)N1CCc2sccc2C1,96.9% (inactive)
6,CC(C)n1nc(C#Cc2cccc(NC(=O)c3cccc(C(F)(F)F)c3)c2)c2c(N)ncnc21,-18.2% (active)
7,Cc1cc(NS(=O)(=O)c2ccccc2)c(OS(=O)(=O)c2ccccc2)cc1C,109% (inactive)
8,OCCCCc1nccc2c1[nH]c1ccccc12,113% (inactive)
9,C=C(C)[C@@H]1CC[C@]2(CNCCO)CC[C@]3(C)[C@H](CC[C@@H]4[C@@]5(C)CCC(N)[C@@](C)(CO)[C@@H]5CC[C@]43C)[C@@H]12 (some centres not stated),-87.1% (active)
10,OC(c1cccc(OCc2ccccc2)c1)c1nnc(-c2ccccc2)o1 (configuration not stated),94.5% (inactive)
11,Cl.[Pt].[c-]1ccccc1-c1ccccn1.c1ccc(P(c2ccccc2)C([PH+](c2ccccc2)c2ccccc2)[PH+](c2ccccc2)c2ccccc2)cc1,15.5% (inactive)
12,COc1cc2c(c(OC)c1OC)C(=O)/C(=C/c1cc(C)c(O)c(C)c1)S2,78.2% (inactive)
